TrxR1 inh-1 = blocks rat thioredoxin reductase 1. recombinant rTrxR1, NADPH fluorescence consumption, selenite substrate. Potency, µM (highest dose often 114 µM), for inactives: top-dose activity change, negative = inhibition, actives largely listed as inhibitors. hit rate 1% among 390,000. AID 588453; note: potency is the fitted concentration of half-maximal effect; % is set by controls: 0 for no effect and ±100 for the full control effect; nearly all actives have a fitted effect of over 65% in size
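Rat TrxR1 (90 nM in the dispensed reagent) was pre-reduced with 400 uM NADPH for 5 min at room temperature, then incubated with compound for 15 min. After 400 uM selenite was added, NADPH fluorescence (Ex 340/Em 450 nm) was followed for 8 min.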
TrxR1 substrate = substrates of rat thioredoxin reductase 1; Potency, µM (highest dose often 114 µM), inactives show at the highest dose activity change, negative = substrate turnover; hit rate 0.01% among 390,000; purified TrxR1 substrate turnover, NADPH consumption readout; O89049; AID 588456; note: potency is the fitted concentration of half-maximal effect; % is set by controls: 0 for no effect and ±100 for the full control effect; nearly all actives have a fitted effect of over 50% in size
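Rat TrxR1, dispensed at 90 nM, was prereduced with 400 uM NADPH (final) for 5 min at ~22 deg C, then incubated with compound 15 min before 400 uM selenite. A first-read NADPH fluorescence drop versus no-compound background flagged substrates.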
Sfp inh = Sfp phosphopantetheinyl transferase inhibition | Q9F4F7 | Biochemical Sfp PPTase activity, qHTS | Potency, µM, without a hit: largest response in the series, negative = inhibition, hits mostly inhibitors | hit rate 3.5% among 310,000 | AID 1490;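 note: the enzyme is Sfp with the accession as filed and its product quenches rhodamine fluorescence; potency is the fitted concentration of half-maximal effect; 0% = enzyme reaction without inhibitor and -100% = no enzyme wells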
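Step 1, compound plus 15 nM Sfp-PPTase, 15 min, room temperature. Step 2, add rhodamine-CoA (5 uM) and BHQ-2-YbbR (12.5 uM). Step 3, read 525/598 nm fluorescence at 0 and 30 min.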
VDR inhibitor = blocks the human vitamin D receptor | hit rate 0.93% among 400,000 | VDR-SRC2-3 peptide fluorescence polarization, 2 h | Potency, µM, for the others: max response, negative = inhibition, hits mostly inhibitors | P11473; note: potency is the fitted concentration of half-maximal effect; % is set by controls: 0 for no effect and ±100 for the full control effect
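Measured by FP: displacement of SRC2-3 coactivator peptide from VDR by library compounds, following a two-hour ambient incubation.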
IDH1 R132H inh = human IDH1 R132H inhibition. O75874. IDH1-R132H enzyme, NADPH consumption, diaphorase/resazurin fluorescence. Potency, µM (titrated, usually from 76.6 µM), for the others: top-dose activity change, negative = inhibition, hits mostly inhibitors. hit rate 0.093% among 390,000; note: potency is the fitted concentration of half-maximal effect; % is set by controls: 0 for no effect and ±100 for the full control effect; nearly all actives have a fitted effect of over 65% in size
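IDH1-R132H (0.5 ug/mL) preincubated 30 min with compound, then NADPH (0.016 mM) and alpha-KG (2 mM) added; 80 min at RT, pH 7.5. Remaining NADPH coupled via diaphorase/resazurin to fluorescence (540/590 nm); concentration-response curves normalized to no-enzyme control.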
PLK1 PBD inh = inhibitors of human PLK1 polo-box domain binding; Potency, µM, inactives show max response, negative = inhibition, most hits filed as inhibitors; P53350; hit rate 2.8% among 360,000; Plk1 PBD binding of FITC phosphopeptide, fluorescence polarization; note: potency is the fitted concentration of half-maximal effect; series mostly up to about 57 µM; % is set by controls: 0 for no effect and ±100 for the full control effect; nearly all actives have a fitted effect of over 65% in size
GR counterassay = counter-screen for TrxR1 inhibitors: human glutathione reductase inhibition. shares compounds with TrxR1 inh-1. purified GR, DTNB reduction absorbance 405 nm kinetic. activity change, negative = inhibition, % at 57.1 µM. 55 tested, under 10 active
Target sequence (P00390 whole entry, looked up): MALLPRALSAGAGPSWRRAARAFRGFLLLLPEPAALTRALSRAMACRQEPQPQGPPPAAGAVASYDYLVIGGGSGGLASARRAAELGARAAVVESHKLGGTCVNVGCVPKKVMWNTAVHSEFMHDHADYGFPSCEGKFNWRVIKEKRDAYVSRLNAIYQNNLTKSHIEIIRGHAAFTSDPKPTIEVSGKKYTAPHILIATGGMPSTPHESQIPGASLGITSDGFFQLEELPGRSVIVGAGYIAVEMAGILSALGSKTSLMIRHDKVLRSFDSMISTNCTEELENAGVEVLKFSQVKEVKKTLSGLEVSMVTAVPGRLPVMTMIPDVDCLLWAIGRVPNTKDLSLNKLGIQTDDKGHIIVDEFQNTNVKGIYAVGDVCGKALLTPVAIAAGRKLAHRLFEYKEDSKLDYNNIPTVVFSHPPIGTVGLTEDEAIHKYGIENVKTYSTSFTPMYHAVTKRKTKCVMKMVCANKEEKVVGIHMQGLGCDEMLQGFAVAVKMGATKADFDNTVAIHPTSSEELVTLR
TrxR1 inh-2 = rat TrxR1 inhibition, primary screen retest. shares compounds with TrxR1 inh-1. recombinant TrxR1, NADPH fluorescence consumption, selenite substrate. Potency, µM, actives largely listed as inhibitors. hit rate 50% among 55. AID 652023
TrxR1 insulin MOA = TrxR1 inhibition in insulin mechanism assay; shares compounds with TrxR1 inh-1; TrxR1 Trx-coupled insulin reduction, NADPH absorbance 340 nm; Potency, µM; hit rate 20% among 55; AID 652037;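 active = compounds with a measured potency under 100 micromolar; inconclusive = filed, but no rule given; inactive = potency at or above that, or unmeasurable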
TrxR1 inh-3 = inhibitors of rat thioredoxin reductase 1, DTNB reduction | shares compounds with TrxR1 inh-1 | hit rate 90% among 55 | Potency, µM | purified TrxR1, DTNB reduction, A412;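 active = a half-inhibiting concentration could be measured and was below 100 µM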
Resorufin autofl = counter-screen for mutant IDH1 inhibitors: fluorescence interference; Resorufin detection reagent fluorescence interference, cell-free; 750 tested, under 10 active; shares compounds with IDH1 R132H inh; inhibition of signal, % at 51.2 µM; AID 623980;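 note: 0% = wells with normal resorufin and full inhibition = wells lacking resorufin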
IDH1 WT = inhibits human wild-type IDH1, mutant selectivity check | shares compounds with IDH1 R132H inh | WT IDH1 enzyme, NADPH diaphorase/resazurin fluorescence | Potency, µM (doses to about 115 µM), for the others: at the highest dose activity change, negative = inhibition, usual class: inhibitors | hit rate 9% among 750 | AID 623995;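 note: potency is the fitted concentration of half-maximal effect; 0% = full WT IDH1 enzyme control and full inhibition = no enzyme wells; nearly all actives have a fitted effect of over 55% in size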
IDH1 R132H conf = inhibits human mutant IDH1 enzyme in cherrypick confirmation; shares compounds with IDH1 R132H inh; IDH1 R132H enzyme, NADPH diaphorase/resazurin fluorescence; Potency, µM (top dose mostly 76.6 µM), for the others: at the highest dose activity change, negative = inhibition, hits mostly inhibitors; hit rate 83% among 750; note: potency is the fitted concentration of half-maximal effect; nearly all actives have a fitted effect of over 50% in size
Starred values were filed as active, the others as inactive; [ ] = remark or other dose. Compounds with a hit are over-represented: about 5.2% of the library has one in this group of screens. Unless noted, calls come from the whole dose curve; as a rule, active = well fitted curve in the direction sought with a large enough effect; inconclusive = small, poorly fitted or top-dose-only effect, or another doubt; inactive = no such curve, though single readings can be large; an effect the other way counts as inactive or inconclusive.

For CCCCCCc1cc2cc(C(N)=O)c(=N)oc2cc1O the results were Sfp inh -23%.
Screening COc1ccc(N(C(=O)C2COc3ccccc3O2)C(C(=O)NC2CCCCC2)c2ccccc2)cc1OC (stereo not drawn) returned TrxR1 inh-1 11%, TrxR1 substrate -1%, Sfp inh 18%, VDR inhibitor 11%, IDH1 R132H inh 5.2µM*, PLK1 PBD inh -14%, Resorufin autofl 4, IDH1 WT 4% and IDH1 R132H conf 2.8µM*.
`CC(/C=C\c1ccccc1)=C/C(=O)O` gave TrxR1 inh-1 3%[57.1 µM], TrxR1 substrate 5%[57.1 µM], Sfp inh 9%, VDR inhibitor -10%, IDH1 R132H inh 2% and PLK1 PBD inh 5%.
For N#CC1=C2N=C(N)c3ccccc3N2C2=C(C(=O)CCC2)C1c1ccc(F)cc1 (stereo not drawn) the results were TrxR1 inh-1 6%, TrxR1 substrate 0%, Sfp inh 9%, VDR inhibitor 3%, IDH1 R132H inh inconclusive, PLK1 PBD inh 0%, Resorufin autofl -3, IDH1 WT -1% and IDH1 R132H conf inconclusive.
For COC(=O)c1ccc(NC(=O)C(c2ccccc2)N2Cc3ccccc3C2=O)cc1 (stereo not drawn) the results were TrxR1 inh-1 11%, TrxR1 substrate -10%, VDR inhibitor 5%, IDH1 R132H inh inconclusive, Resorufin autofl -4, IDH1 WT -1% and IDH1 R132H conf -6%.
CCOC(=O)C1=C(COC(=O)CCOc2cc(C)ccc2C)NC(=O)NC1C (stereo not drawn) was read as TrxR1 inh-1 1%, TrxR1 substrate -8%, VDR inhibitor -1%, IDH1 R132H inh 0% and PLK1 PBD inh -11%.
`N#CC1=C(N)C(C#N)(C#N)C(c2cccnc2)C2COCC=C12` (stereo not drawn) gave TrxR1 inh-1 -4%[57.1 µM], TrxR1 substrate 5%[57.1 µM], Sfp inh -12%, VDR inhibitor -23%, IDH1 R132H inh inconclusive, PLK1 PBD inh -11%, Resorufin autofl 4, IDH1 WT 47% and IDH1 R132H conf 40µM*.
`Cc1c(NC2=C(Cl)C(=O)N(c3ccccc3)C2=O)c(=O)n(-c2ccccc2)n1C` gave TrxR1 inh-1 3.2µM*, TrxR1 substrate 1%, Sfp inh inconclusive, VDR inhibitor inconclusive, IDH1 R132H inh 9%, PLK1 PBD inh 27µM*, GR counterassay -18, TrxR1 inh-2 2.7*, TrxR1 insulin MOA inactive and TrxR1 inh-3 inactive.
Screening COC(=O)C1=C(C)N(c2cccc(Cl)c2)C(=O)C1 returned TrxR1 inh-1 inconclusive, TrxR1 substrate 4%, Sfp inh -5%, VDR inhibitor -5%, IDH1 R132H inh 0% and PLK1 PBD inh -10%.
`O=C(CSc1nc2nc(-c3cccs3)cc(C(F)(F)F)c2c(=O)[nH]1)Nc1ccc(F)c(F)c1` gave TrxR1 inh-1 19%[57.1 µM], TrxR1 substrate 21%[57.1 µM], Sfp inh -25%, VDR inhibitor -5%, IDH1 R132H inh inconclusive, PLK1 PBD inh 7.5µM*, Resorufin autofl 6, IDH1 WT inconclusive and IDH1 R132H conf 45µM*.
`COc1ccccc1OC(C)C(=O)Nc1cccc(-c2nc3ccccc3o2)c1` (stereo not drawn) gave TrxR1 inh-1 46%, TrxR1 substrate 10%, VDR inhibitor -5% and IDH1 R132H inh -4%.
O=C(Nc1nc(-c2ccccc2)cs1)Nc1ccc(F)cc1F was read as TrxR1 inh-1 11%, TrxR1 substrate -6%[57.1 µM], Sfp inh -3%, VDR inhibitor -6%, IDH1 R132H inh 4% and PLK1 PBD inh inconclusive.
O=C(c1ccccc1)[C@@H]1[C@@H]2C(=O)N(c3ccc(F)cc3)C(=O)[C@@H]2C2CCCN21 (stereo partly drawn) was read as TrxR1 inh-1 50µM*, TrxR1 substrate -3%, Sfp inh 89µM*, VDR inhibitor inconclusive, IDH1 R132H inh -5%, PLK1 PBD inh -12%, GR counterassay 3, TrxR1 inh-2 inconclusive, TrxR1 insulin MOA inactive and TrxR1 inh-3 7.4µM*.
`CC1(C)Cc2c(c(N3CCOCC3)nc3sc4c(NN)ncnc4c23)CS1` gave TrxR1 inh-1 2%, TrxR1 substrate -4%, Sfp inh 22%, VDR inhibitor -3%, IDH1 R132H inh 23µM*, PLK1 PBD inh 0%, Resorufin autofl -5, IDH1 WT inconclusive and IDH1 R132H conf 14µM*.
COc1cc(C2c3c(-c4ccccc4O)n[nH]c3C(=O)N2Cc2ccco2)ccc1OCC(C)C (stereo not drawn) was read as TrxR1 inh-1 8%, TrxR1 substrate -3%, VDR inhibitor 9%, IDH1 R132H inh inconclusive, Resorufin autofl 1, IDH1 WT -19% and IDH1 R132H conf 20µM*.
For CCC(=O)Nc1cccc(NC(=S)NC(=O)c2cccc(C)c2)c1 the results were TrxR1 inh-1 11µM*, TrxR1 substrate -5%, Sfp inh -15%, VDR inhibitor -5%, IDH1 R132H inh -7%, PLK1 PBD inh -9%, GR counterassay 1, TrxR1 inh-2 6*, TrxR1 insulin MOA inactive and TrxR1 inh-3 1.3µM*.
